This is part of a sample that, as a whole, favours compounds with a hit. Of some 83,000 tested, about 20% had one in any assay.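 96-well plates, one dose, 48 hours. Percent growth reported; active if below 10.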 A number with no mark means an inactive call. The source made the active and inactive calls.

This passage reports growth results from PubChem BioAssay (NCI).

Holding throughout (test): NCI-60 one-dose screen, 48 h (100 = growth as untreated, 0 = no growth, -100 = all killed)
What all share (settings): 10 µM unless noted

Assay [1] deals with NCI-H226 lung.
Assay [2] has as its system NCI-H322M lung.
Assay [3] relates to HOP-62 NSCLC.
For assay [4], the system named is NCI-H460 lung.
Assay [5] concerns HOP-92 NSCLC.
Assay [6] has as its system NCI-H522 lung.
Assay [7] has as its system A549/ATCC NSCLC.
Assay [8] relates to 786-0 renal.
In assay [9] the test system is COLO 205 colon.

As for `N#Cc1c(-c2ccc(Cl)cc2)nc(NN=Cc2ccco2)nc1N1CCOCC1`, the growth in assay [1] was 70.8%; in assay [2] it was 69.4%; in assay [3], 66.4%; in assay [4] it was 68.2%; in [5], 40.6%; in [6], 62.3%. Further, the growth in assay [7] is 78.9%; in [8], 74%; in assay [9] it was 75.2%.
For the compound `O=C1/C(=C/c2ccc(Cl)cc2)SC(=S)N1CCc1ccc(O)cc1`, the growth is 96.1% in assay [1]; 99.3% in [2]; 99.9% in assay [3]; 99.3% in [4]; 73.7% in [5]; -30% (active) in [6]. For the same compound, the values for the growth in [7], in assay [8] and in assay [9] were 87%, 78.6% and 110%, respectively.
For the compound `CC1=NN(c2nc(-c3ccc(Cl)cc3)c(C#N)c(N3CCOCC3)n2)C(=O)C1`, the growth in assay [1] was 89.8%; in [2], 101%; in assay [3], 87%; in assay [4] it was 99.1%; in [5], 6.28% (active); in [6], 78.9%. For the same compound, the growth in [8] was 49.1%; in [9] it was 104%.
For `Cc1cc(C)nc(SC2=C(Nc3cc(Cl)ccc3O)C(=O)N(Cc3ccccc3)C2=O)n1`, the growth in assay [1] is 85.1% [30 µM]; in assay [2] it was -32% [30 µM] (active); in [3], 102% [30 µM]; in [4] it was 97.4% [30 µM]; in assay [5] it was 42.9% [30 µM]; in assay [6] it was 58.6% [30 µM]. For the same compound, the growth in assay [7] is 46.6% [30 µM]; in [8] it was 83.4% [30 µM]; in assay [9] it was 112% [30 µM].
For `NS(=O)(=O)c1ccc(CN=C2NC(=O)S/C2=C\c2ccc(Br)cc2)cc1`, the growth in assay [1] is 96.9%; in assay [2] it was 91%; in assay [3], 103%; in [4] it was 101%; in assay [5], 90.5%; in [6], 90.8%. In addition, the growth was 98.3% in assay [7], 94.1% in assay [8] and 106% in [9].
As for `O=C(COc1cccc(/C=C2\COc3ccc(Cl)cc3C2=O)c1)c1ccc(Cl)cc1`, the growth in [1] was 88.1%; in assay [2], 98.2%; in [3], 73.7%; in assay [4], 102%; in assay [5] it was 66.3%; in [6], 87.1%. Moreover, the growth in [7] was 100%; in assay [8], 98%; in assay [9] it was 116%.
As for `C=CC(COC(c1ccccc1)(c1ccccc1)c1ccccc1)N(CC)CC` (stereo unspecified), the growth in assay [1] is 56.2%; in assay [2] it was 87%; in assay [4], 58.1%; in [5], 75.7%; in [6], 54.9%; in assay [7] it was 63.1%. In addition, the growth in assay [8] is 77.6%; in assay [9] it was 0.413% (active).
On to `O=S(=O)(Nc1ccc(OC(F)F)cc1)c1ccc(-c2cnc(C3CC3)o2)cc1`, for which the growth was 74.1% in assay [1]; 95.7% in assay [2]; 66.6% in assay [3]; 79.1% in assay [4]; 59.3% in assay [5]; 43% in assay [6]. For the same compound, the values for the growth in assay [7], in assay [8] and in [9] were 60.4%, 84% and 97.2%, respectively.
In the case of `O=[N+]([O-])c1cnc(N2CCN(CC3CC3)CC2)nc1N1CCN(CC2CC2)CC1`, the growth in [1] was 81.3%; in assay [2], 88.8%; in [3], 108%; in [4] it was 102%; in assay [5], 74%; in assay [6], 93.9%. The growth in [7] was 104%; in [8] it was 94.8%; in [9], 97.1%.
For `O=C1NC(=Nc2ccc(O)cc2)S/C1=C\c1cccc(Cl)c1`, the growth was 102% in assay [1]; 83.7% in assay [2]; 76.1% in assay [3]; 86.3% in [4]; 72.5% in [5]; 54.9% in assay [7]. For the same compound, the figures for the growth in assay [8] and in assay [9] were 67.1% and 102%, respectively.
Regarding `Cc1ccc2c(C(C[N+](=O)[O-])c3ccccc3F)c(-c3ccccc3)[nH]c2c1` (stereo unspecified), the growth in [2] is 68.5%; in assay [3], 36.2%; in [4], 20.9%; in assay [5], 45.8%; in assay [6], -17.2% (active); in assay [7], 35.2%. Further, the growth in assay [8] was 56.7%; in assay [9], 32.3%.
On to `Cc1ccc(-c2onc3c(=O)[nH]nc(-c4ccccc4)c23)cc1`, for which the growth in [1] is 61.6%; in assay [2], 56.9%; in [3], 26.5%; in [4], 19.1%; in assay [5], 31.8%; in [6] it was -19.5% (active). In addition, the growth was 31.5% in assay [7], 37.1% in [8] and 7.07% (active) in [9].
Turning to `O=S(=O)(Nc1ccc(Cl)c(F)c1)c1ccc(-c2cnc(C3CC3)o2)cc1`, the growth was 58.6% in assay [1]; 39.7% in [2]; 32.5% in assay [3]; 13.5% in assay [4]; 42% in assay [5]; -15.8% (active) in assay [6]. Further, the growth in assay [7] was 30.1%; in assay [8], 42.6%; in assay [9], 1.76% (active).
On to `COc1cccc(-c2nc(SCC(=O)Nc3ccc(C(=O)/C=C/c4ccc(OC)c(OC)c4)cc3)[nH]c(=O)c2C#N)c1`, for which the growth in assay [1] was 105%; in assay [2], 76.3%; in [3] it was 94.1%; in assay [4], 94.7%; in [5], 93.2%; in assay [7], 90.6%. The growth is 99.4% in assay [8] and 103% in assay [9].
With `CCOC(=O)c1csc(NC(=O)COc2cccc(/C=C3\CSc4ccccc4C3=O)c2)n1`, the growth in [1] is 98.1%; in [2] it was 97.1%; in assay [3], 80.1%; in assay [4], 98.4%; in [5] it was -79.1% (active); in assay [6] it was -39.2% (active). The growth in [7] is 97.2%; in [8] it was 87.1%; in [9], 87.9%.
Consider `COc1cc2c(cc1-c1c(C)noc1C)ncc1nc(C3CCOCC3)n([C@H](C)COC(F)F)c12`, for which the growth is 41.2% in assay [2]; 59.2% in [4]; 36.9% in assay [5]; 31.2% in assay [6]; 36.2% in assay [7]; 48% in [8]. Further, the growth in [9] was 31.6%.
Regarding `CCN1CCN(c2nc(NCCCNc3ccnc4cc(Cl)ccc34)c3ccccc3n2)CC1`, the growth in assay [1] is 60.4%; in assay [2] it was 45.4%; in assay [3], 32.4%; in [4] it was 16.3%; in [5], 64.9%; in assay [6], -21.5% (active). In addition, the growth in assay [7] was 18.8%; in assay [8] it was 30.7%; in assay [9], -22.9% (active).
